Assay outcomes from PubChem BioAssay.
TDP1 cell noCPT: qHTS for Inhibitors of human tyrosyl-DNA phosphodiesterase 1 (TDP1): qHTS in cells in absence of CPT | DT40 Tdp1-/- hTDP1 cells, no CPT, ATP luminescence, 48 h | Potency, µM (doses to about 46.2 µM), without a hit: top-dose activity change, negative = growth inhibition, hits mostly inhibitors | actives 15% (n = 420,000); note: potency is the fitted concentration of half-maximal effect; % is set by controls: 0 for no effect and ±100 for the full control effect; nearly all actives have a fitted effect of over 55% in size
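No-CPT arm: Tdp1-/-;hTDP1 DT40 cells (400/well) plus compounds, incubated ≥48 hr at 37 °C. Readout CellTiter-Glo luminescence.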
TGFb SMAD3 inh: blocks TGF-b signaling | HepG2 CAGA-GFP TGF-b/SMAD3 reporter, GFP fluorescence, 18 h; TGF-beta stimulated, 500 pg/mL final | actives 1.2% (n = 410,000) | Potency, µM (doses to about 46.1 µM), without a hit: at the top dose activity, negative = inhibition, hits mostly inhibitors; note: potency is the fitted concentration of half-maximal effect; % is set by controls: 0 for no effect and ±100 for the full control effect; nearly all actives have a fitted effect of over 65% in size
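Read-out: total well GFP (ex488/em500-530) summed from mean per-cell fluorescence. Cells: HEPG2 CAGA-GFP, 1% FBS DMEM, 18 h at 37 degrees C with 500 pg/mL final TGF-beta. Unstimulated wells served as the full-inhibition control; stimulated DMSO wells = 0%.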
IL-1B inflam inh: inhibitors of inflammasome signaling (IL-1 beta secretion); THP-1 LPS/ATP IL-1B secretion, AlphaLISA, 16 h; hits give low values; activity change, % at 57.5 µM; actives 4.7% (n = 360,000); in the data active = activity change below about -50%; inconclusive = mostly about -30% to -49%; note: % is set by controls: 0 for no effect and ±100 for the full control effect
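Secreted IL-1B measured by AlphaLISA bead assay after 16 h compound exposure of THP-1 cells; compounds (final up to 57.5 uM) added 1 h before LPS (250 ng/mL) and ATP (1.25 mM) stimulation; lower signal means less secretion.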
TDP1 block: blocks human tyrosyl-DNA phosphodiesterase 1. Q9NUW8. actives 0.28% (n = 350,000). Potency, µM (top dose mostly 130 µM), for inactives: at the top dose activity change, negative = inhibition, most hits filed as inhibitors. recombinant TDP1, AlphaScreen DNA substrate cleavage; note: potency is the fitted concentration of half-maximal effect; % is set by controls: 0 for no effect and ±100 for the full control effect; nearly all actives have a fitted effect of over 40% in size
Target sequence (Q9NUW8 whole entry, looked up): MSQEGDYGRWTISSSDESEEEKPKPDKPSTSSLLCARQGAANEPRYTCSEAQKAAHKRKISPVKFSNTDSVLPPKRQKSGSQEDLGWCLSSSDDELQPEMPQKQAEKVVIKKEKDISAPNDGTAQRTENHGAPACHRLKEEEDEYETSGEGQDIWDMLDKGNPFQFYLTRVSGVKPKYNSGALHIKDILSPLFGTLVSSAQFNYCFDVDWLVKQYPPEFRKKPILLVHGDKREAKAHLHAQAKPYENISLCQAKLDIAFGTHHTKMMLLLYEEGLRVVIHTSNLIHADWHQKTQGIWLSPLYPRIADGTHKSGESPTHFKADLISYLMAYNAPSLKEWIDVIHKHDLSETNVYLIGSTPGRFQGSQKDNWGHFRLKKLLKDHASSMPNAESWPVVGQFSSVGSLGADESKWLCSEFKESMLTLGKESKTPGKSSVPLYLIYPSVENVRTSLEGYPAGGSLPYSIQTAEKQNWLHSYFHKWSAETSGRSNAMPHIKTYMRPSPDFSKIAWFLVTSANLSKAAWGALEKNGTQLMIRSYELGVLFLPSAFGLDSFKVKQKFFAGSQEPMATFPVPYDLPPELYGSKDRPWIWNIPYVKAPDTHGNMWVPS
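Tdp1 1 nM final; 15 min RT w/ cpd; substrate 15 nM, 5 min; beads 10 ug/ml, 10 min; AlphaScreen read. Neg ctrl: no enzyme.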
HepG2 tox: HepG2 cytotoxicity, counter-screen for TGF-b inhibitors | HepG2 CAGA-GFP viability, ATP luminescence, 18 h | Potency, µM (titrated, usually from 46.1 µM), for inactives: at the top dose activity change, negative = cytotoxicity, most hits filed as cytotoxic | actives 0.76% (n = 410,000) | AID 588856; note: potency is the fitted concentration of half-maximal effect
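HepG2 CAGA-GFP cells (1000/well, DMEM with 1% FBS) received compound, then TGF-beta at 500 pg/mL final, and were incubated 18 hours at 37 degrees C. Viability was read by CellTiter-Glo luminescence. Media-only wells were set as complete cell-killing and DMSO as no toxicity.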
DT40 TDP1 CPT: growth inhibition of DT40 Tdp1-/-;hTDP1 cells with camptothecin (screen for TDP1 inhibitors) | chicken DT40 Tdp1-/-;hTDP1 cells + 20 nM CPT, ATP luminescence, 48 h | Potency, µM (top dose mostly 46.2 µM), without a hit: top-dose activity change, negative = growth inhibition, hits mostly inhibitors | actives 12% (n = 420,000) | AID 686979; note: potency is the fitted concentration of half-maximal effect; % is set by controls: 0 for no effect and ±100 for the full control effect; nearly all actives have a fitted effect of over 55% in size
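Chicken DT40 Tdp1-/- cells complemented with human TDP1, 400 cells/well, exposed to compounds plus 20 nM camptothecin for at least 48 h at 37 C; viability read as ATP content by CellTiter-Glo luminescence.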
Numbers without * were called inactive; ? = inconclusive; . = not tested or not shown; [ ] = remark or other dose. Rows were chosen to be rich in hits. Some 19% of all compounds tested hit in one or more screens of this group. Unless noted, calls come from the whole dose curve; as a rule, active = well fitted curve in the direction sought with a large enough effect; inconclusive = small, poorly fitted or top-dose-only effect, or another doubt; inactive = no such curve, though single readings can be large; an effect the other way counts as inactive or inconclusive.

SMILES	TDP1 cell noCPT	TGFb SMAD3 inh	IL-1B inflam inh	TDP1 block	HepG2 tox	DT40 TDP1 CPT
Cc1cc(Cn2nnnc2-c2ccncc2)cc(C)c1O	-8.6%	5.1%	48.4	.	-20.7%	-12.7%
CCc1ccc(/C=C/c2c([N+](=O)[O-])c(=O)n(C)c(=O)n2C)cc1	?	-24.5%	-98.4*	.	-14.0%	?
C=CC[C@](C)(O)c1ccccc1	.	.	.	1.9%	.	.
Cc1ccc(S(=O)(=O)Nc2ccc3oc(=O)sc3c2)c(C)c1	?	3.3%	16.4	5.3%	-21.4%	?
COCCCn1c(SC(C)C(=O)Nc2c(C)n(C)n(-c3ccccc3)c2=O)n[nH]c1=O (stereo not drawn)	12.7%	-1.2%	10.1	-1.9%	-0.6%	10.3%
Cc1cc2cc(C)c3nnc(SCC(=O)Nc4ccc(S(=O)(=O)N5CCCCC5C)cc4)n3c2cc1C (stereo not drawn)	10.3µM*	0.0%	8.2	2.3%	12.6%	?
COc1cccc(C(=O)N2c3ccc(C)cc3C(C)(c3ccccc3)CC2(C)C)c1 (stereo not drawn)	23.1µM*	?	.	-1.3%[12.3 µM]	-8.5%	?
CC(C)N1C[C@@H](Sc2ccccn2)C[C@H]1C(=O)Nc1ccc2c(c1)Nc1ccccc1CC2	-10.1%	.	.	.	.	10.8%[9.04 µM]
O=[N+]([O-])c1cccc(C2NCC(c3ccccc3Cl)c3c2[nH]c2ccccc32)c1 (stereo not drawn)	?	?	-63.1*	7.0%	34.3%	?
CCCCN1C(=O)C(CC(=O)NC(c2ccccc2)c2ccccc2)CC(C(=O)N2CCCCCC2)=C1C (stereo not drawn)	?	.	-0.7	.	.	?
Cc1cccc(NC(c2nnc(-c3ccccc3)o2)c2ccc(F)cc2Cl)c1C (stereo not drawn)	2.4%	-21.1%	.	9.7%	-28.2%	2.5%
Cc1ccccc1Cn1c(-c2cccs2)nc2ccccc21	16.4µM*	?	.	-2.5%	-30.8%	?
Cc1c(CNCc2ccc(Cl)cc2)c(C(=O)O)c(C)n1Cc1ccc(F)cc1	?	-3.7%	.	2.5%	-23.7%	?
Cc1cccc(-n2c(N)cc(=O)nc2SCC(=O)Nc2ccc(F)cc2)c1C	-28.5%	-0.3%	.	1.9%	21.7%	-30.0%
CC(=O)SC1CC(=O)N(c2ccc(C(C)(C)C)cc2)C1=O (stereo not drawn)	8.2µM*	-1.4%	-4.3	3.9%	-14.6%	3.26µM*
CC(C)c1ccc(S(=O)(=O)c2nnn3c2nc(NC2CCCC2)c2sccc23)cc1	-16.4%	20.9%	.	7.7%	-18.7%	8.7%
COc1ccc(NC(=O)/C=C\C(=O)N(c2ccc(C(C)C)cc2)C(C(=O)NCc2ccco2)c2ccc(F)cc2)cc1 (stereo not drawn)	?	-12.2%	.	10.4%	-24.2%	18.4µM*
Cc1ccc(S(=O)(=O)C(CNC(=O)C(=O)NCCc2ccc(Cl)cc2)c2cccs2)cc1 (stereo not drawn)	?	-26.4%	.	2.6%	-17.0%	?
CC(C)C[C@H]1CN([C@@H](CC(C)C)CN2CCC[C@H]2CN2C(=O)C(=O)NC[C@@H]2Cc2ccc(O)cc2)C(=O)C(=O)N1CC1CCCCCC1	?	.	-52.4*	.	.	?
Cc1oc(-c2cccc(Br)c2)nc1Cn1c(=O)cc(-c2ccccc2)c2c(C)nn(C)c21	-17.2%	-22.0%	.	3.2%	-14.5%	-1.8%
CC(=O)CC1c2cc(F)ccc2C=C(c2ccsc2)N1c1ccc(C#CC2(O)CCCCC2)cc1 (stereo not drawn)	23.1µM*	.	-5.7	.	.	?
O=C(c1ccc2c(c1)OCO2)c1cn(Cc2ccc(F)cc2)c2ccccc2c1=O	?	-5.3%	.	3.5%	-9.7%	?
CCN1C(C(=O)c2ccccc2)=C(OC(=O)C(C)C)c2ccccc2S1(=O)=O	5.17µM*	11.2µM*	.	7.0%	-37.6%	6.51µM*
O=c1c2ccccc2nnn1CSc1nnnn1-c1ccc(O)cc1	?	-9.6%	9.6	2.7%	1.1%	-13.4%
Cc1cc(C)c(S(=O)(=O)NCc2ccncc2)c(C)c1	7.31µM*	-2.3%	14.3	3.9%	-18.6%	7.31µM*
SMILES	TDP1 cell noCPT	TGFb SMAD3 inh	IL-1B inflam inh	TDP1 block	HepG2 tox	DT40 TDP1 CPT
O=C(c1ccncc1)N1CCC2(CCN(Cc3ccccc3)CC2)CC1	-1.5%	.	.	.	.	4.2%
O=C(CCc1ccccc1)N1CCN(c2ccccc2F)CC1	2.9%	-3.4%	-4.3	-4.3%	3.8%	-7.1%
CN1Cc2c(N3CCOCC3)nc(SCCC#N)c(C#N)c2CC1(C)C	-2.1%	3.2%	13.7	0.0%	10.8%	?
O=C1c2ccccc2C(c2nnnn2-c2ccc3c(c2)OCCO3)N1Cc1ccccc1 (stereo not drawn)	?	.	41.0	.	.	?
CC(=O)c1cccc(NC(=O)C2Cc3c(-c4ccccc4)ccnc3O2)c1 (stereo not drawn)	13µM*	2.8%	-18.2	.	-48.1%	20.6µM*
COc1ccc(-n2cc(CNCCCn3ccnc3)c(-c3ccccc3Cl)n2)cc1	?	-28.6%	0.0	9.0%	-43.0%	?
CC(=O)c1cccc(NC(=O)C2Cc3c(-c4ccco4)ccnc3O2)c1 (stereo not drawn)	16.4µM*	0.1%	0.0	.	-6.8%	?
Cc1ccc(C(=O)OCC(=O)Nc2ccccc2)cc1S(=O)(=O)N1CCCCC1	-7.7%	-9.3%	-4.3	.	3.0%	-9.1%
O=C(/C=C\c1ccco1)Oc1cccc2cccnc12	0.651µM*	3.16µM*	-165.4*	?	-74.0%	0.581µM*
CS(=O)(=O)c1ccc(-c2cccc(NC(=O)c3ccco3)c2)nn1	18.4µM*	5.0%	-7.8	1.4%	-0.1%	?
CCCN(C(=O)c1nn(-c2ccc(OC)c(Cl)c2)c(=O)c2c1c1ccccc1n2C)c1ccccc1F	-13.9%	-1.1%	.	2.3%	-5.9%	-1.9%
CSc1ccc(Cl)c(C(=O)NCCOc2ccccc2)c1	?	14.8%	?	-7.7%	13.8%	-25.6%
Cc1ccccc1NC(=O)c1nc(S(=O)(=O)Cc2ccccc2F)ncc1Cl	5.01µM*	4.47µM*	.	.	5.62µM*	1.26µM*
CCc1sc(C(=O)N2CCN(c3ccc(F)cc3)CC2)cc1C	14.6µM*	-15.3%	3.9	14.9%	-15.3%	?
